Measured values reported in PubChem BioAssay (NCATS).
Calls of active or inactive are those of the source. No stated cut-off is given here; in the data, active means potency below about 10 µM; inactive means the rest.

Molecular target: Lysosomal acid glucosylceramidase (Homo sapiens) (UniProt P04062)
Test: Glucocerebrosidase-p2 (AID 348)
Settings: purified GBA, blue fluorogenic substrate, 40 min
Procedure, shortened: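 Normal human glucocerebrosidase (0.2 nM) with blue fluorogenic substrate (80 uM final) in citrate/phosphate pH 5.9 with 10mM sodium taurocholate, 0.01% tween-20; 40 min RT, NaOH/glycine stop; fluorescence Ex 365/Em 440; AC50 from a titration from 0.6 nM upwards.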
Potency means the concentration at half of the fitted maximal effect.

Chain of Lysosomal acid glucosylceramidase (Homo sapiens) (P04062 whole entry, looked up): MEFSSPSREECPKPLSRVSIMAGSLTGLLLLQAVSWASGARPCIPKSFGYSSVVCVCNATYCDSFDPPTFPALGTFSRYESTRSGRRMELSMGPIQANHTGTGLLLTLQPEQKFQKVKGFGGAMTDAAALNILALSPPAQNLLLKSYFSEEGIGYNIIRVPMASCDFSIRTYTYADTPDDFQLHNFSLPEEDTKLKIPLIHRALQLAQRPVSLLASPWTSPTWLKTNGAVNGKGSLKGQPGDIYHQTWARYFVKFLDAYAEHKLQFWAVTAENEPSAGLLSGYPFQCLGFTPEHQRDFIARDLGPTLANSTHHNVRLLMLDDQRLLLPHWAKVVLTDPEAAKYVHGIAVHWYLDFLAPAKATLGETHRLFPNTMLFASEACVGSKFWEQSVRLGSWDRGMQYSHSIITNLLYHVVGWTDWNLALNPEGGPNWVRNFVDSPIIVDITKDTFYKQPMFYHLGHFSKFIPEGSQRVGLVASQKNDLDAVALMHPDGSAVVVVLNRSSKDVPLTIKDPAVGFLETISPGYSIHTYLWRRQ

Potency, inactive:
Cc1ccccc1-c1cncnc1NCc1ccccc1 > 11.4 µM, CN(C)C(=O)c1ccc(-c2cc(NCc3cccnc3)ncn2)cc1 > 11.4 µM, Cc1noc(C)c1-c1cc(NCc2cccnc2)ncn1 > 11.4 µM, CN(C)c1ncc2nc(-c3cc(F)cc(F)c3)c(=O)n(CCC#N)c2n1 > 11.4 µM, Fc1ccc(Nc2ncncc2-c2ccccc2C(F)(F)F)cc1 > 11.4 µM, COc1ccc(-c2nc3cnc(Oc4ccccc4)nc3n(CCC#N)c2=O)cc1 > 11.4 µM, COc1ccc(-c2nc3cnc(N4CCN(C)CC4)nc3n(Cc3cccs3)c2=O)cc1 > 11.4 µM, COc1ccc(-n2c(=O)c(-c3ccc(F)cc3)nc3cnc(N4CCOCC4)nc32)cc1 > 11.4 µM, Cc1noc(C)c1-c1nccc(N2CCOCC2)n1 > 11.4 µM, COc1ccccc1CCn1c(=O)c(-c2cccc(F)c2)nc2cncnc21 > 11.4 µM, COCCn1c(=O)cnc2cnc(Oc3ccc(OC)cc3)nc21 > 11.4 µM, COc1ccc(Oc2ncc3nc(C)c(=O)n(C[C@H]4CCCO4)c3n2)cc1 > 11.4 µM, COCCNc1nc(-c2ccccc2Cl)nc2ccccc12 11 µM, CN(C)c1ccc(-c2ccc3ncnc(N(C)C)c3c2)cc1 > 11.4 µM, CN1CCN(c2ncc3nc(-c4ccc(Cl)cc4)c(=O)n(-c4ccccc4)c3n2)CC1 > 11.4 µM
